# CYP2C9 act – human CYP2C9 activators, primary screen, biochemical, luminescence; Cytochrome P450 2C9 (Homo sapiens), P11712; recombinant CYP2C9, luciferin-H conversion; hits give high values; factor 1 = untreated enzyme, 0 = blocked; activation factor at 5 µM; hit rate 1.4% among 96,000;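 active = activation factor of 2 or more for CYP2C9 at a 5 µM dose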;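 also: 0 = sulfaphenazole-blocked wells and 1 = vehicle-only wells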
# CYP2C9 inh – blockers of cytochrome P450 2C9 activity – biochemical, luminescence, ADME assay, primary screen; CYP2C9 Supersomes, luciferin-H conversion; hit rate 20% among 96,000; inhibition, % at 5 µM; AID 777, 2007;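 active = blocking of liver enzyme CYP2C9 beyond about 50% at 5 µM, limit read from the data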
# CYP2C19 act – human CYP2C19 activators, primary screen, biochemical, luminescence | activation factor at 5 µM | Cytochrome P450 2C19 (Homo sapiens), P33261 | AID 1025, 2008 | 96,000 tested, under 10 active | recombinant CYP2C19, luciferin-H EGE luminescence; hits give high values; 0 = fully inhibited enzyme, 1 = untreated enzyme;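 active = activation factor of at least 2 at 5 µM in the primary screen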;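 also: 0 = wells with 2.5 mM tranylcypromine and 1 = vehicle-only wells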
# PLAP act – PLAP enzyme activators, biochemical, luminescence, HTS. Alkaline phosphatase, placental type (Homo sapiens), P05187. purified PLAP enzyme, luminescent substrate read-out; hits give high values. activation fold at 20 µM. hit rate 1.2% among 96,000; in the data active = activation fold above about 2
# Target sequence (P05187 whole entry, looked up): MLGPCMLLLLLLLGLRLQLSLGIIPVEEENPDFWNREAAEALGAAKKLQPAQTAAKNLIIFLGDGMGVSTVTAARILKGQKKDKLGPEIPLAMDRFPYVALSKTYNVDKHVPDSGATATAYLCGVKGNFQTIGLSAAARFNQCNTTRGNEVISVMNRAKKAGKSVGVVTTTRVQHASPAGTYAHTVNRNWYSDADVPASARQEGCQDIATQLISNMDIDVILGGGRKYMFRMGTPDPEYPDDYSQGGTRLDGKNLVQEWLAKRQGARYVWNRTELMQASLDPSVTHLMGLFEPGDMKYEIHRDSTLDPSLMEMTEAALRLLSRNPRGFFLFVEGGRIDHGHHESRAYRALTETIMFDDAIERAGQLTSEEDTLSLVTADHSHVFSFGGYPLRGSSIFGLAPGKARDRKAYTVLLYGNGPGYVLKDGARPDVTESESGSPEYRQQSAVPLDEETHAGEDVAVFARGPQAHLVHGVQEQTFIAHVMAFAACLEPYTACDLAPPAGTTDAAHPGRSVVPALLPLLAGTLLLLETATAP
# CYP2C19 inh – blockers of cytochrome P450 2C19 activity – biochemical, luminescence, ADME assay, primary screen | hit rate 21% among 96,000 | P33261 | CYP2C19 Supersomes, luciferin-H EGE luminescence, 30 min | AID 778, 2007 | inhibition, % at 5 µM;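 active = CYP2C19 inhibition above a set limit at 5 µM in the primary screen, cut at about 50% in these data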;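 also: plate controls were negative control wells for no effect and 2.5 mM tranylcypromine positive control for full effect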
# * marks the source's active call; other numbers are inactive results. The list is not random: actives were taken first. Their share in the collection is about 31%.
SMILES,CYP2C9 act,CYP2C9 inh,CYP2C19 act,PLAP act,CYP2C19 inh
O=C1Cn2c(nc3ccccc32)N1c1ccccc1F,1,1.9,0.6,0.9,37.1
Nc1c(Cl)cc(Cl)cc1C(=O)OCC(=O)N1CCCC1,1.3,-32.8,0.8,0.9,24.9
Cn1c(CSc2ccccc2)c(C#N)c2ccccc21,1.3,-25.8,0.2,0.8,75.2*
Cc1noc(C)c1S(=O)(=O)N(CCc1ccccc1)Cc1ccccc1,0.2,76.2*,0.6,1,40.9
O=C(NCCN1CCOCC1)c1cc2n(n1)C(C(F)(F)F)CC(c1ccc(F)cc1)N2 (stereo not drawn),1.1,-7.4,1.2,1.7,-17.1
Cc1cccc(N(CC(=O)Nc2ccccc2F)S(C)(=O)=O)c1,0.3,69.0*,0.1,1,92.1*
CCOc1cc(C2NC(=O)N(C)C(C)=C2C(=O)OC)cc(Br)c1O (stereo not drawn),0.1,85.5*,0.5,1.1,48.3
CCCn1c(-c2ccc(F)cc2)cnc1SCC(=O)O,0.9,13.8,0.9,1.2,5.6
COc1ccc(Oc2nc3c(c(=O)n(C)c(=O)n3C)n2Cc2cccc(OC)c2)cc1,1.1,-5.9,1,1,0.4
Cc1ccc(S(=O)(=O)NC2(C(=O)O)CCCCC2)cc1,0.4,57.0*,1,1,2.9
CC(C)CCNC(=O)C1CC(c2cccc([N+](=O)[O-])c2)=NO1 (stereo not drawn),1.4,-42.7,0.8,0.9,23.0
CCCCCSc1nc(N2CCOCC2)c2c(c1C#N)CC(C)(C)OC2,0.2,82.8*,0.7,1.5,25.1
COc1cc(NC(=O)C2CCC(CNc3c(N4CCC(C)CC4)c(=O)c3=O)CC2)cc(OC)c1 (stereo not drawn),0.5,51.2*,0.7,1.9,33.4
COc1ccc(S(=O)(=O)N2CCN(C)CC2)cc1C,1.5,-46.3,0.9,0.9,13.9
CCCC(C)NCC(=O)Nc1ccccc1-c1ccccc1 (stereo not drawn),0.6,40.9,0.4,1.7,64.8*
O=C(Nc1ccccn1)C12CC3CC(CC(C3)C1)C2,0.1,91.8*,0.7,0.9,25.6
COC(=O)C1=C(C)N=C2SC(C#N)=C(N)N2C1c1cccc(OC)c1 (stereo not drawn),0.1,91.7*,0,1,96.0*
Cn1c(NCc2ccco2)nc2c1c(=O)n(Cc1ccc(Cl)c(Cl)c1)c(=O)n2C,0.3,69.1*,0.4,1.4,60.1*
CC(C)CC(=O)O/N=C1\C(=O)N(c2ccccc2)c2ccccc21,0.8,17.0,0.9,1,11.0
COc1ccc(/C=N/NC(=O)CCCC(=O)NC2CCCCC2)cc1,1,-1.8,1,1.1,-1.0
CC(C)c1ccc(C2C3=C(CC(C)(C)CC3=O)NC3=C2C(=O)c2ccccc23)cc1 (stereo not drawn),0.7,25.1,0.9,1,11.9
O=C(Cn1nc(-c2ccc(N3CCOCC3)c([N+](=O)[O-])c2)c2ccccc2c1=O)N1CCCCC1,0.5,46.7,1,1.6,4.4
CCOCc1nnc(NS(C)(=O)=O)s1,1,-3.4,1,1,-0.5
O=C1NN(c2ccc(F)c(Cl)c2)C(=O)/C1=C\c1cccc(OC(=O)c2cccs2)c1,0.5,51.1*,1.2,1.4,-16.7
CCOC(=O)C1CCN(C(=O)Cn2cc(C(=O)c3ccco3)c3ccccc32)CC1,1,0.2,1,0.9,2.9
SMILES,CYP2C9 act,CYP2C9 inh,CYP2C19 act,PLAP act,CYP2C19 inh
Cc1ccc(N2CC(C(=O)N3CCN(c4ccccc4)CC3)CC2=O)cc1 (stereo not drawn),1,-3.3,1,0.8,4.9
C/C(=N\NC(=O)C(C)Oc1ccc([N+](=O)[O-])cc1)c1ccccn1 (stereo not drawn),1.3,-31.2,0.3,1.4,68.4*
CCSc1nc2c(c(=O)[nH]1)C(c1ccncc1)C(C(=O)OC)=C(C)N2 (stereo not drawn),0.5,51.6*,0.2,0.9,76.3*
COC(=O)Cn1ncc2c(C)n(Cc3ccccc3)c(C)c2c1=O,0.6,40.5,0.2,1.5,84.5*
COc1ccc(OC)c(NC(=O)Nc2cccc3ccccc23)c1,0.6,38.7,0.9,0.8,5.7
COc1ccc(C(=O)NCc2cccnc2)cc1Br,0.3,72.5*,0.7,1.1,27.7
CCCS(=O)(=O)N1CCN(c2ccccc2F)CC1,0.5,46.6,0.3,1.2,67.7*
CCN(CC)S(=O)(=O)c1ccc(N2CCCCC2)c(C(=O)Nc2ccccc2N2CCOCC2)c1,0.6,36.5,0.4,1.6,59.2*
O=C(c1ccc(Cl)cc1)c1nnc(-c2ccncc2)o1,0.5,46.9,0.2,0.9,78.3*
CC(Sc1nc(N(C)C)nc(N2CCOCC2)n1)C(=O)Nc1ccccc1 (stereo not drawn),0.1,92.4*,0.1,0.9,93.2*
Cc1ccc(/S(C)=N/S(=O)(=O)c2ccc(C)cc2)cc1 (stereo not drawn),1.6,-59.0,0.7,0.9,28.2
COc1ccccc1CNC(=O)c1ccc(S(=O)(=O)N(C)C)cc1,0.7,32.0,0.3,1,72.7*
COc1cc(Nc2cc(C)nc3nc(C)nn23)cc(OC)c1OC,0.9,5.7,1.1,1.8,-12.9
CC(C)n1cnc2cc(NCc3ccco3)ccc21,0.8,18.3,0.8,1.2,22.6
CCCN(CCC)S(=O)(=O)c1cc(Br)cc2c1N(C(=O)CC)CC2,0.6,41.7,0.9,1.5,9.0
Cc1cccnc1NC(=O)Cn1nc(C)c([N+](=O)[O-])c1C,1,-0.7,0.6,0.9,42.8
CCC(C)C(NC(=O)c1ccccc1NC(=O)c1ccco1)C(=O)NC1CCCCC1 (stereo not drawn),0.6,42.2,0.8,1.5,16.9
CCN1CCCC1CNC(=O)c1c(O)c2c([nH]c1=O)CCCC2 (stereo not drawn),1.3,-26.4,1.1,1,-10.3
Cc1ccc(NCc2nnc(SCC(=O)Nc3ncc(C)s3)n2Cc2ccco2)c(C)c1,1,1.8,0.9,1,8.9
COc1ccc(C(=O)N2CCCC(c3ccccc3)C2)cc1 (stereo not drawn),1.2,-23.9,0,1.7,95.3*
CCn1c(SC(=O)NC2CCCCC2)nnc1-c1cccs1,0.8,24.7,0.5,1,53.0*
CCCC1CC(c2csc(N)n2)CCO1 (stereo not drawn),0.2,75.7*,0.2,1.1,80.1*
Cc1cccc(-n2c(C)nc3sccc3c2=O)c1,1,2.2,0.6,1,41.9
Cc1cc(C)n(-c2nc3ccccc3c(=O)n2OCc2ccc(F)cc2)n1,0.5,50.2*,0,1.8,98.8*
CCOC(=O)COn1c(SCC(=O)OCC)nc2ccccc2c1=O,0.8,19.2,0.5,0.8,53.4*
O=C(Cn1c(C(=O)NCC2CCCO2)cc2sccc21)c1ccccc1 (stereo not drawn),0.5,51.1*,0.7,0.9,27.1
